Assay results taken from PubChem BioAssay (NCI).
The panel holds about 83,000 compounds, 20% with a hit somewhere; the sample as a whole holds those more often.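 Cell lines were cultured in 96-well plates, exposed to a single compound concentration, and assessed for percent growth 48 hours later.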 A number with no mark means an inactive call. Active and inactive are the calls of the source. The calls were made as follows: active = growth percent below 10; inactive = the rest.

tested on: MDA-MB-468 breast; assay: NCI-60 one-dose screen, 48 h (100 = growth as untreated, 0 = no growth, -100 = all killed); settings: 10 µM unless noted

Row | SMILES | growth
1 | COC(=O)C(Cc1ccccc1)Nc1nc(NC(Cc2ccccc2)C(=O)OC)nc(N2CCOCC2)n1 (stereo not given) | 108%
2 | Cc1cc(N2CCOCC2)nc(N(CCNc2ccnc3cc(Cl)ccc23)Cc2cccs2)n1 | -15.2% (active)
3 | COc1cc(OC)c(/C=C/C(=O)c2c(OC)cc(OC)cc2OC)c(OC)c1 | 14%
4 | Cc1nc(Nc2cccnc2)sc1C(=O)/C=C/c1ccc(Cl)cc1 | 11.8%
5 | CC(C)(C)OC(=O)CC(S(=O)(=O)c1ccccc1)S(=O)(=O)c1ccccc1 | -23.7% (active)
6 | COc1ccccc1Nc1nc(-c2cc3cccc(C(F)(F)F)c3oc2=O)cs1 | -2.43% (active)
7 | CN(C)C1CCC(NC2=CC(=O)C=CC2=O)CC1 (stereo not given) | 105%
8 | O=C(/C=C/c1ccccc1)Oc1ccc(/C=C/c2cc(OC(=O)/C=C/c3ccccc3)cc(OC(=O)/C=C/c3ccccc3)c2)cc1 | 99.4%
9 | C[C@]12CC[C@@H]3c4ccc(O)cc4CC[C@H]3[C@@H]1C[C@H](O)C2 | 73.7%
10 | CCCCCCCCCc1ccc(OCCOCCOCCOCCOCCOCCOCCOCCOCCO)cc1 | -11.7% (active)
11 | C#C[C@]1(O)CC[C@H]2[C@@H]3CC=C4c5sc(N6CCN(C)CC6)nc5CC[C@]4(C)[C@H]3CC[C@@]21C | 47.6%
12 | CC(=O)c1cccc(N(C)S(=O)(=O)c2ccc(C)cc2)c1 | 111%
13 | COc1ccc(-c2nnc(SC/C(=N\O)c3ccccc3)o2)cc1 | 97%
14 | C#CC#CC#CC#CC#CC#CC#CC#CCC1OCC(COC(=O)O[C@@H](C(=O)O[C@H]2C[C@@]3(O)[C@@H](OC(=O)c4ccccc4)[C@@H]4[C@]5(OC(C)=O)CO[C@@H]5C[C@H](O)[C@@]4(C)C(=O)[C@H](OC(C)=O)C(=C2C)C3(C)C)[C@@H](NC(=O)c2ccccc2)c2ccccc2)O1 (stereo not given in full) | -22.4% (active)
15 | Oc1nc(NCc2ccccc2)sc1/C=C1\C=Nc2ncccc21 | 58.4%
16 | NNC(=O)Cc1ccccc1 | 92.3%
17 | O=C(Nc1ccc(F)cc1)Nc1ccc(NC(=O)c2cc(Cl)nc3ccccc23)cc1 | 38.7%
18 | CCCCCCCC/C=C/CCCCCCCC1=NC(C)(C)CN1CC(C)O (stereo not given) | 46.7%
19 | COc1cc(NS(C)(=O)=O)ccc1Cc1c2ccccc2nc2ccccc12 | -14.1% (active)
20 | CCCCCCN1C(=O)CN=C1Nc1ccc2cc3ccc(NC4=NCC(=O)N4CCCCCC)cc3nc2c1 | 3.94% (active)

Row | SMILES | growth
21 | CS(=O)(=O)c1cccc(Nc2ncc3cc(-c4ccccc4Cl)ccc3n2)c1 | 13.1%
22 | c1ccc(-c2c(-c3ccccc3)[n+](Cc3ccc4ccccc4c3)c(-c3ccccc3)n2Cc2ccc3ccccc3c2)cc1 | -76.4% (active)
23 | COc1ccc(N(C)c2ncnc3occ(C)c23)cc1 | 30.2%
24 | NC1=NC(SCc2ccccc2CCl)c2ncn(Cc3ccccc3CCl)c2N1 (stereo not given) | -33.2% (active)
25 | O=C1/C(=C\c2cn(C(=O)c3ccc(Cl)cc3)c3ccccc23)c2ccccc2N1c1c(Cl)cccc1Cl | 97.7%
26 | COc1ccc(Cc2cnc(N)nc2N)cc1OC | 104%
27 | Cc1nc2sc(C(=O)Nc3cccc4ccccc34)c(N)c2cc1C(=O)/C=C/c1ccccc1 | -3.46% (active)
28 | CCOC(=O)c1c(Nc2ccccc2)nn2c(N)c(C#N)c(-c3ccc(F)cc3)nc12 | 82.5%
29 | COc1cccc2nc(Nc3cccc(NC(=O)c4ccc(N5CCN(C)CC5)c(C(F)(F)F)c4)c3)ccc12 | 20.2%
30 | CCCCCCCCn1ccc2cc(NC(=O)Cn3cc(CN4CCN(CC)CC4)nn3)ccc21 | 62.1%
31 | O=c1[nH]c(=S)[nH]c(=O)n1Cc1cccc2ccccc12 | 107%
32 | COc1ccc(C(O)(c2ccccc2)C(C(=O)O)c2ccccc2)cc1 (stereo not given) | 110%
33 | O=C(Nc1ccc(I)cc1F)c1cc(I)ccc1O | -13.2% (active)
34 | C=C1C(=O)O[C@H]2[C@H]1CC/C(COC(=O)NCc1ccccc1OC)=C\CC[C@@]1(C)O[C@@H]21 | 42.2%
35 | CN(c1cc2ncc(=O)[nH]c2cc1NC(N)=NCc1ccc(Cl)cc1)C1CCCCC1 | -80.8% (active)
36 | c1ccc(C2CCCCC2)c(OCCCCCN2CCNCC2)c1 | -36.2% (active)
37 | Cc1nc(-c2cc3ccccc3oc2=O)ccc1C(=O)/C=C/c1ccccn1 | 60.5%
38 | Cc1nn(-c2ccccc2)c2nc(N)c(C3=NCCO3)nc12 | 113%
39 | Cc1ccnc2c(OCc3ccccc3)cccc12 | 34.2%
40 | C=C1C(=O)O[C@H]2[C@H]1CC/C(COC(=O)CCSSCCC(=O)OC/C1=C/CC[C@@]3(C)O[C@H]3[C@H]3OC(=O)C(=C)[C@@H]3CC1)=C\CC[C@@]1(C)O[C@@H]21 | -54% (active)
